TDP1 cell CPT: DT40-hTDP1 cell growth loss with CPT; 420,000 tested, 12% active; Potency, µM (titrated, usually from 46.2 µM), inactives show top-dose activity change, negative = growth inhibition, most hits filed as inhibitors; chicken DT40 Tdp1-/-;hTDP1 cells + 20 nM CPT, ATP luminescence, 48 h; note: nearly all actives have a fitted effect of over 55% in size
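Chicken DT40 Tdp1-/- cells complemented with human TDP1, 400 cells/well, exposed to compounds plus 20 nM camptothecin for at least 48 h at 37 C; viability read as ATP content by CellTiter-Glo luminescence.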
KB-3-1 cytotox: KB-3-1 parental cell cytotoxicity. KB-3-1 viability, CellTiter-Glo ATP luminescence, 72 h. Potency, µM (highest dose often 46.1 µM), usual class: cytotoxic. 400,000 tested, 1.4% active. AID 1347075; note: nearly all actives have a fitted effect of over 60% in size
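Viability of parental KB-3-1 cells, measured by CellTiter-Glo luminescence, followed a 72 h incubation at 37 °C with pinned compounds in phenol-red-free DMEM containing 10% FBS.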
KB-V1 MDR tox: kills drug-selected multidrug resistant KB-V1 cells; KB-V1 MDR cells viability, CellTiter-Glo, 72 h; AID 1347076; Potency, µM (highest dose often 46.1 µM), usual class: cytotoxic; 400,000 tested, 3.4% active; note: nearly all actives have a fitted effect of over 60% in size
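Following 72 h at 37 degrees C with compound, KB-V1 cell viability was read by CellTiter-Glo luminescence, medium being phenol-red-free DMEM plus 10% FBS; concentration-response parameters came from normalized, curve-fitted qHTS data.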
HT1080 IDH1KD tx: HT-1080 IDH1 knockdown cell toxicity (counter line); HT-1080 IDH1 knockdown viability, ATP luminescence, 48 h; Potency, µM (series often up to 46.1 µM), without a hit: at the top dose activity, negative = toxicity, actives largely listed as cytotoxic; 360,000 tested, 2% active; AID 686971;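 note: 0% = DMSO wells and -100% = cell-free medium wells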
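Assay cells: HT-1080 with IDH1 knockdown, 750 per well, RPMI/5% FBS. Exposure: 48 h at 37 °C following 2 h pre-incubation. Read: CellTiter-Glo luminescence; fitted concentration-response, curve class assigned.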
TDP1 cell noCPT: qHTS for Inhibitors of human tyrosyl-DNA phosphodiesterase 1 (TDP1): qHTS in cells in absence of CPT | 420,000 tested, 15% active | Potency, µM (series often up to 46.2 µM), inactives show at the highest dose activity change, negative = growth inhibition, usual class: inhibitors | DT40 Tdp1-/- hTDP1 cells, no CPT, ATP luminescence, 48 h | AID 686978, 2013; note: nearly all actives have a fitted effect of over 55% in size
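A cellular qHTS used chicken DT40 cells lacking endogenous Tdp1 but carrying stably transfected human TDP1. Compounds were applied without camptothecin, and cell growth kinetics were judged by ATP-dependent luminescence after ≥48 hr.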
HT1080-NT tox: kills 2HG-producing HT-1080-NT fibrosarcoma cells. HT-1080-NT fibrosarcoma viability, CellTiter-Glo ATP luminescence, 48 h. Potency, µM (highest dose often 46.1 µM), for inactives: top-dose activity, negative = less viability, most hits filed as cytotoxic. 360,000 tested, 1.6% active. AID 686970;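 note: NT is the 2HG producing partner of a matched IDH1 knockdown line; 0% = DMSO-treated cells and -100% = media-only wells without cells; nearly all actives have a fitted effect of over 55% in size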
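Compounds were tested in concentration-response format on HT-1080-NT cells for 48 hours at 37 degrees C. Cell viability came from CellTiter-Glo luminescence; curves were classified by r2, response magnitude and activity.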
Active calls of the source: *; i = inactive; ? = inconclusive; . = no result given; [ ] = another dose, or the depositor's remark. The list is not random: actives were taken first. Their share in the collection is about 19%. Calls come from the whole dose curve; as a rule, active = well fitted curve in the direction sought with a large enough effect; inconclusive = small, poorly fitted or top-dose-only effect, or another doubt; inactive = no such curve, though single readings can be large; an effect the other way counts as inactive or inconclusive. Unless noted, % is set by controls: 0 for no effect and ±100 for the full control effect; potency is the fitted concentration of half-maximal effect.

SMILES	TDP1 cell CPT	KB-3-1 cytotox	KB-V1 MDR tox	HT1080 IDH1KD tx	TDP1 cell noCPT	HT1080-NT tox
C/C(Cn1cnc([N+](=O)[O-])n1)=N\NC(=O)c1ccncc1	-25%	i	?	12%	10%	-2%
CCOC(=O)c1cnc(SC)nc1Oc1cccc(NS(=O)(=O)c2ccc(C)cc2)c1	?	i	i	18%	16µM*	18%
COc1ccc(CCNC(=O)CSc2cn(CCNC(=O)c3ccccc3F)c3ccccc23)cc1OC	?	?	i	.	?	.
CCCn1c(CCC(=O)Nc2cc(Cl)c(OC)cc2OC)nc2cccnc21	?	i	i	.	16µM*	.
Cc1ccc(Cl)cc1N1CCN(C(=O)CCS(=O)(=O)c2ccc3c(c2)oc(=O)n3C)CC1	?	i	7.3µM*	.	16µM*	.
Cc1ccc(CCNC(=O)CN(c2ccc(C(C)C)cc2)S(=O)(=O)c2c(C)nn(C)c2C)cc1	?	i	i	.	23µM*	.
CC(C)c1ccc(S(=O)(=O)c2nnn3c2nc(NCCc2ccccc2)c2sccc23)cc1	?	i	?	.	?	.
CC1(C)CCC[C@]2(C)C(CS(=O)c3ccccc3)=C(C=O)CC[C@@H]12 (some centres undefined)	?	?	?	-21%	21µM*	-11%
CCOc1cc(C(=S)N2CCOCC2)ccc1OC	-9%	i	i	-9%	-21%	3%
CCCCOc1ccc(NC2=NC3(CCCC3)N=C(N)N2)cc1	16µM*	7.3µM*	i	?	16µM*	?
Cc1nn(C(C)(C)C)c(OC(=O)c2ccc3c(c2)OCO3)c1S(=O)(=O)c1ccccc1	-25%	i	i	?	-29%	21µM*
CCn1c(C2CC(=O)N(Cc3ccccc3)C2)nc2ccccc21 (centres undefined)	-15%	i	i	11%	-8%	8%
Cc1nnc(SCCn2c(N(C)Cc3ccccc3)nc3c2c(=O)n(C)c(=O)n3C)s1	?	i	i	3%	11µM*	8%
CCCN(CCC)C(=O)Cn1nnc2sc(-c3ccccc3)cc2c1=O	-3%	i	i	.	-1%	.
